Experimental data reported in PubChem BioAssay (Tox21).
Results filed as inconclusive are left out. A number with no mark means an inactive call. The source made the active and inactive calls. Calls follow the shape of the dose curve; as a rule, active = well fitted activation curve with a large enough effect in the signal ratio in the repeat runs (not every such curve was filed as active); inconclusive = weak or mixed curves, or effect the other way; inactive = no such curve, though single readings can be large or run the other way; the % refers to the signal ratio. Non-standard residues stand in square brackets, D forms with d. Residues, ends and D or L forms follow the SMILES beside them. pGlu = O=C1CC[C@@H](C(=O)O)N1; Thz = O=C(O)[C@@H]1CSCN1

These molecules were tested against Peroxisome proliferator-activated receptor gamma (Homo sapiens) (UniProt P37231) (assay: qHTS assay to identify small molecule agonists of the peroxisome proliferator-activated receptor gamma (PPARg) signaling pathway (AID 743094)). Settings: HEK293H PPARg-UAS-bla, beta-lactamase FRET ratio, 17 h; series mostly up to 57 µM; activation: at the top concentration.
Chain of Peroxisome proliferator-activated receptor gamma (Homo sapiens) (P37231 whole entry, looked up): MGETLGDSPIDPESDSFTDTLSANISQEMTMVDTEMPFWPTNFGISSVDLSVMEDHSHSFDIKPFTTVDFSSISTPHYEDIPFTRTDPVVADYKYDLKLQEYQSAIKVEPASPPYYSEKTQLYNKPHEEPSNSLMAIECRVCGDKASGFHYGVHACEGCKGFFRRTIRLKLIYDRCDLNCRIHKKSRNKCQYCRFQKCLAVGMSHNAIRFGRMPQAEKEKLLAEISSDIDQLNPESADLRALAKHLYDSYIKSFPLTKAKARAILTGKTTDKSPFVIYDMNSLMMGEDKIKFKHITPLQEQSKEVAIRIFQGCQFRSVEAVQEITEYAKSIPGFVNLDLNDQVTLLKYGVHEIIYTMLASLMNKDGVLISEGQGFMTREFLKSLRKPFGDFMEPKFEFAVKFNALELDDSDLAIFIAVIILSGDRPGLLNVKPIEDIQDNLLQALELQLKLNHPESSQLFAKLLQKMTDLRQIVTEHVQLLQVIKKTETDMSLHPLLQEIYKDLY
Text: U.S. Tox21 Program National Center for Advancing Translational Sciences [NCATS] NIH Chemical Genomics Center [NCGC] U.S. Environmental Protection Agency [EPA] National Institutes of Environmental Health Sciences [NIEHS] National Toxicology Program [NTP] U.S. Food and Drug Administration [FDA] Tox21 Assay Overview: The peroxisome proliferator-activated receptors (PPARs) are lipid-activated transcription factors of the nuclear receptor superfamily with three distinct subtypes namely PPAR alpha, PPAR delta (also called PPAR beta) and PPAR gamma (PPARg). All these subtypes heterodimerize with Retinoid X receptor (RXR) and these heterodimers regulate transcription of various genes. PPAR-gamma receptor (glitazone receptor) is involved in the regulation of glucose and lipid metabolism. To identify the compounds that activate PPAR-gamma signaling, GeneBLAzer PPAR gamma UAS-bla HEK293H cell line (Invitrogen, Carlsbad, CA, USA) containing a beta-lactamase reporter gene under control of the control of an upstream activator sequence (UAS) stably integrated into HEK293H cells was used to screen Tox21 compound library.
Tox21 Assay Protocol Summary: PPARg-bla cells were dispensed at 3000 cells/6uL/well in 1536-well black wall/clear bottom plates using a Multidrop Combi (Thermo Fisher Scientific, Waltham, MA) dispenser. After the assay plates were incubated at 37C and 5% CO2 for 5 h, 23 nL of compounds dissolved in DMSO, positive controls or DMSO only was transferred to the assay plate by a Pintool station (Kalypsys, San Diego, CA). The assay plates were incubated at 37C for 17 h. After 1 uL of LiveBLAzerTM B/G FRET substrate was added using a Bioraptr Flying Reagent Dispenser (FRD) workstation (Beckman Coulter, Indianapolis, IN, USA), the plates were incubated at room temperature for 1 h, and fluorescence intensity was measured by an Envision plate reader (PerkinElmer, Shelton, CT).
% is scaled to controls: 0 for no effect and ±100 for the full control effect.

Compound	activation	Potency
C[N+](C)(CCCCCC[N+](C)(C)C1c2ccccc2-c2ccccc21)C1c2ccccc2-c2ccccc21	-2.98%	–
CC(C)[C@@H](C)/C=C/[C@@H](C)[C@H]1CC[C@H]2/C(=C/C=C3\C[C@@H](O)CC[C@@H]3C)CCC[C@]12C	-0.677%	–
CN1[C@@H]2CC[C@H]1CC(OC(c1ccccc1)c1ccccc1)C2 (stereo not given in full)	–	inactive
CCOC(=O)COc1ccc2c(C)c(CCN(CC)CC)c(=O)oc2c1	0%	–
c1ccc2c(CCC3CCNCC3)c[nH]c2c1	-10%	–
CC(C)(C)CC(C)(C)c1cc(Cc2cc(C(C)(C)CC(C)(C)C)cc(-n3nc4ccccc4n3)c2O)c(O)c(-n2nc3ccccc3n2)c1	-1.97%	–
CC(=O)N[C@@H](C=O)[C@@H](O)[C@H](O)[C@H](O)CO	0.0021%	–
Cc1cccc(C)c1Nc1ncccc1C(=O)O	-2.38%	–
CO/N=C(\C(=O)N[C@@H]1C(=O)N2C(C(=O)OCOC(=O)C(C)(C)C)=C(/C=C\c3scnc3C)CS[C@H]12)c1csc(N)n1	3.09%	–
C#C[C@]1(O)CC[C@H]2[C@@H]3CCC4=CC(=O)CC[C@@H]4[C@H]3C(=C)C[C@@]21CC	3.31%	–
COc1ccc(C[C@@H](C)NC[C@H](O)c2ccc(O)c(NC=O)c2)cc1	4.09%	–
COc1cc(NCCCC(C)N)c2ncccc2c1 (stereo not given)	-1.93%	–
CC(C)(C)NCC(O)CSc1nc(-c2ccc(C(N)=O)s2)cs1 (stereo not given)	2.58%	–
CC[C@H](C)[C@@H]1NC(=O)[C@H](Cc2ccc(O)cc2)NC(=O)[C@@H](N)CSSC[C@@H](C(=O)N2CCC[C@H]2C(=O)N[C@@H](CC(C)C)C(=O)NCC(N)=O)NC(=O)[C@H](CC(N)=O)NC(=O)[C@H](CCC(N)=O)NC1=O	3.73%	–
[O]=[Bi][O]C(=O)[O][Bi]=[O]	1.72%	–
O=c1oc2cc(O)ccc2s1	-0.745%	–
CCN(CC)CCCC(C)Nc1cc(/C=C/c2ccccc2Cl)nc2cc(Cl)ccc12 (stereo not given)	-1.02%	–
CC(C)(C)c1ccc(CN2CCN(C(c3ccccc3)c3ccc(Cl)cc3)CC2)cc1 (stereo not given)	-4.07%	–
CC(=O)O[C@H]1CC[C@@]2(C)C(=CC[C@H]3[C@@H]4CC[C@H](C(C)=O)[C@@]4(C)CC[C@@H]32)C1	0.124%	–
O=C1CC[C@@H](C(=O)N2CSC[C@H]2C(=O)O)N1 ([pGlu]-[Thz]-OH)	-1.06%	–

Compound	activation	Potency
Nc1ncnc2c1ncn2[C@@H]1O[C@H](COP(=O)(O)OP(=O)(O)OP(=O)(O)O)[C@@H](O)[C@H]1O	6.41%	–
C=CC1=C(C)C2=CC3=NC(=C(CC(=O)[O-])C4=NC(=C(C)C4=C([O-])[O-])C=c4[n-]c(c(C)c4CC)=CC1=N2)C(CCC(=O)[O-])C3C.[Cu+2].[Na+].[Na+].[Na+] (stereo not given)	-2.54%	–
O=C(Cc1cccs1)N[C@@H]1C(=O)N2C(C(=O)[O-])=C(C[n+]3ccccc3)CS[C@H]12	-6.76%	–
c1ccc2cc(C3=NCCN3)ccc2c1	-1.38%	–
O=C(O)c1cc2ccccc2c(Cc2c(O)c(C(=O)O)cc3ccccc23)c1O	-8.6%	–
C[C@]12C=CC(=O)C=C1CC[C@@H]1[C@@H]2[C@@H](O)C[C@@]2(C)[C@H]1CC[C@]2(O)C(=O)COC(=O)CCC(=O)O	2.36%	–
Cc1onc(-c2ccccc2)c1C(=O)N[C@@H]1C(=O)N2[C@@H]1SC(C)(C)[C@@H]2C(=O)O	1.54%	–
COc1cc2c(cc1OC)[C@@H](c1ccccc1)CN(C)CC2	-2.76%	–
CC1C(=O)CC2C3(C)CCC2(C(C)C(=O)O)C(=O)C13 (stereo not given)	2.21%	–
CC(=O)O[C@]1(C(C)=O)CC[C@H]2[C@@H]3CCC4=CC(=O)CC[C@]4(C)[C@@]3(F)[C@@H](O)C[C@@]21C	-0.0985%	–
O=C(OC[C@H]1O[C@](O)(COC(=O)c2cccnc2)[C@@H](OC(=O)c2cccnc2)[C@@H]1OC(=O)c1cccnc1)c1cccnc1	2.52%	–
O=C(O)[C@H](CC(=O)N1C[C@H]2CCCC[C@H]2C1)Cc1ccccc1	3.58%	–
C[C@]12C=CC(=O)N[C@@H]1CC[C@@H]1[C@@H]2CC[C@]2(C)[C@@H](C(=O)Nc3cc(C(F)(F)F)ccc3C(F)(F)F)CC[C@@H]12	1.1%	–
CC[C@@H]1/C=C(\C)C[C@H](C)C[C@H](OC)[C@H]2O[C@@](O)(C(=O)C(=O)N3CCCC[C@H]3C(=O)O[C@H](/C(C)=C/[C@@H]3CC[C@@H](Cl)[C@H](OC)C3)[C@H](C)[C@@H](O)CC1=O)[C@H](C)C[C@@H]2OC	2.63%	–
O=S(=O)(O)CCCS(=O)(=O)O	2.28%	–
Cn1c(=O)c2c(ncn2CCOC(=O)C(C)(C)Oc2ccc(Cl)cc2)n(C)c1=O	0.686%	–
CC1(C)S[C@@H]2[C@H](NC(=O)C(C(=O)Oc3ccc4c(c3)CCC4)c3ccccc3)C(=O)N2[C@H]1C(=O)O (stereo not given in full)	0.422%	–
C[C@]12CCC(=O)C=C1CC[C@@H]1[C@@H]2[C@@H](O)C[C@@]2(C)[C@H]1CC[C@]2(O)C(=O)COP(=O)(O)O	6.68%	–
NC(=O)OCC(O)COc1ccc(Cl)cc1 (stereo not given)	-3.98% [at 26.2 µM]	–
O=C(O)c1c(Cl)c(Cl)c(Cl)c(Cl)c1-c1c2cc(I)c(=O)c(I)c-2oc2c(I)c(O)c(I)cc12	-7.03%	–
